# Rows were chosen to be rich in hits. Some 2.2% of all compounds tested hit in one or more screens of this group.
# BaF3 parental: reduces parental Ba/F3 cell viability, JAK2V617F counter-screen; 220,000 compounds, 1.1% hits; CellTiter-Glo ATP luminescence; inhibition, % at 5.6 µM; AID 1486;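 active means inhibition above a per-campaign cutoff, the mean inhibition of all tested compounds plus 3 SD, cut at about 27% in these data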;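 further: 0% = DMSO wells and 100% = JAK Inhibitor I control wells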
# aSyn 5UTR inh: 5' untranslated region of α-synuclein, MLPCN primary screen. inhibition, % (tested at 7.5 µM). 300,000 compounds, 0.82% hits. AID 1813. alpha-synuclein 5'UTR reporter, inhibitor activity; in the data active means inhibition above about 60%; inconclusive means no clear call, values can overlap the other calls;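 further: H4 neuroglioblastoma cells stably carrying SNCA 5'UTR luciferase fusion; 0% = DMSO wells and 100% = positive control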
# KLF5 inhibitor: inhibitors of KLF5 expression; DLD-1 KLF5 promoter-luciferase reporter, luminescence; inhibition, % at 5 µM; 290,000 compounds, 0.23% hits;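 active means inhibition above a per-plate limit of that plate's mean compound inhibition plus 3 SD, cut at about 60% in these data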;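 further: 0% = DMSO wells and 100% = LY294002 at 200 µM; higher means less KLF5 promoter-driven luciferase light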
# APP transl inh: APP translation inhibition. SH-SY5Y APP 5'UTR-luciferase reporter, luminescence. inhibition, % at 2 µM. 190,000 compounds, 0.82% hits. AID 1285;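 active means inhibition above a set limit, derived from the sample mean plus 3 SD, cut at about 45% in these data; inconclusive means one replicate passes the limit while the other fails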
# IEC-6 cytotox: kills IEC-6 intestinal cells in KLF5 counter-screen; IEC-6 cytotoxicity, luminescence viability; inhibition, % at 5 µM; 290,000 compounds, 0.78% hits; in the data active means inhibition above about 22%;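 further: 0% = plate median of test compound wells and 100% = cytotoxic reference compound wells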
# Ba/F3 V617F tox: reduce viability of Ba/F3 cells dependent on JAK2V617F | 220,000 compounds, 1.1% hits | inhibition, % at 5.6 µM | Ba/F3 EpoR-JAK2V617F viability, ATP luminescence | AID 1446;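 active means inhibition above the campaign mean plus 3 SD over all tested compounds, cut at about 24% in these data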;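 further: cytokine-independent growth of Ba/F3 cells driven by EpoR plus mutant JAK2; 0% = DMSO-treated cells and 100% = JAK inhibitor I control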
# * hit, by the source's call; u = inconclusive; x = no result given.
SMILES,BaF3 parental,aSyn 5UTR inh,KLF5 inhibitor,APP transl inh,IEC-6 cytotox,Ba/F3 V617F tox
C[n+]1ccc(/C=C/c2ccccc2O)c2ccccc21,71*,-14,6,12,-2,58*
CC(=O)c1ccc(NC(=O)c2cnn3ccccc23)cc1,3,79*,54,-105,10,1
CCCCn1c(=O)nc2n(-c3ccc(Cl)cc3)c3ccccc3cc-2c1=O,5,-6,3,-3,0,0
O=C(CNS(=O)(=O)c1ccccc1)Nc1ccc(C(F)(F)F)cc1,3,-2,-57,68*,-3,-2
CCc1nnc(NC(=O)CCC(=O)N2CCN(S(=O)(=O)c3ccc(OC)cc3)CC2)s1,x,16,-1,x,-7,x
CSc1ccc(/C=C(\NC(=O)c2ccc(C)cc2)C(=O)NN)cc1,57*,7,-16,x,-4,13
C#CC[N+]1(CC#Cc2ccccc2)CCOCC1,12,-33,-14,8,-2,3
Nc1nc2ncc(CNc3ccc(C(=O)N[C@@H](CCC(=O)O)C(=O)O)cc3)nc2c(=O)[nH]1,x,9,-22,x,-1,x
CCSc1nnc(-c2ccc(OC)cc2)o1,-1,-186,-71,-87,2,1
O=C(Nc1ccon1)Nc1ccccc1C(F)(F)F,x,-3,-40,x,-4,x
COc1ccc(S(=O)(=O)N2CCCCC2)cc1NC(=O)c1ccc([N+](=O)[O-])o1,5,-29,-25,56*,-5,-2
FC(F)(F)c1ccccc1NC(=S)NN=C1CCCCCC1,0,-18,-14,93*,7,-2
Clc1ccc(-c2nnc(NC3=NCCCCC3)o2)cc1,14,75*,-44,-152,4,12
CCOC(=O)c1cnc2c(OC)cccc2c1N1CCN(c2ccccc2OC)CC1,6,62*,-16,-3,0,7
COC(=O)CCC(=O)N1CCCC(CNS(=O)(=O)c2ccc(OC)cc2)C1 (stereo not drawn),0,-10,-5,-14,-4,-2
CCOC(=O)N1CCN(S(=O)(=O)c2ccc(C(=O)NNc3nc4c(C)cc(C)cc4s3)cc2)CC1,-1,71*,9,-22,0,-5
CCOC(=O)C1(Cc2cccc(OC)c2)CCN(Cc2ccc(C)s2)CC1,6,10,-17,-3,3,-1
C/C(=N\NC(=O)c1nnn(-c2nonc2N)c1-c1ccc2c(c1)OCO2)c1ccccc1,x,-9,-23,x,-12,x
CCc1ccc(OCCCCN(C)Cc2ccccc2)cc1,x,9,-35,x,-4,x
CN1C(=O)[C@H]2[C@@H](C3CC3)N3C(=O)CN(CC4CC4)C(=O)[C@@]3(C)[C@H]2C1=O,x,-21,-11,x,1,x
CC(C)CN(C(=O)/C=C/c1nc2ccccc2s1)C1CCS(=O)(=O)C1 (stereo not drawn),x,22,x,x,x,x
CCCCN(C(=O)Cc1coc2cc(C)c(C)cc12)c1c(N)n(Cc2ccccc2)c(=O)[nH]c1=O,x,22,x,x,x,x
Cc1nn(C)c(C)c1CN(C)C(=O)CCCC(=O)O,93*,-3,7,-19,5,-2
COc1ccc(Nc2nc(N3CCCCC3)c3ccccc3n2)cc1,35*,-13,-5,-8,5,7
Cc1ccccc1OCc1n(CC(=O)OC2CC(C)CCC2C(C)C)c2ccccc2[n+]1C (stereo not drawn),80*,85*,-12,8,-4,101*
SMILES,BaF3 parental,aSyn 5UTR inh,KLF5 inhibitor,APP transl inh,IEC-6 cytotox,Ba/F3 V617F tox
OC(CNCCc1ccc(Cl)cc1)COc1ccc2ccccc2c1 (stereo not drawn),0,x,2,-4,8,3
Cc1ccc(S(=O)(=O)N2CCN(C(=O)C3CC3C)CC2)c(C)c1 (stereo not drawn),x,8,x,x,x,x
CCCNc1nc2c(c(=O)n(C)c(=O)n2C)n1Cc1ccc(F)cc1,36*,20,-11,-6,6,22
CCOc1ccc(OCc2cccc(C(=O)N3CCCCCC3)c2)cc1,11,76*,-61,-113,0,0
CCC1=Nc2cc(C(=O)NCc3ccco3)ccc2Sc2ccccc21,32*,30,16,50*,36*,30*
CCCCOc1c(Br)cc(CNCCCN2CCOCC2)cc1OC,x,-22,-28,x,-1,x
COC(=O)c1c(-c2ccccc2)csc1NC(=O)c1c(-c2ccccc2)noc1C,13,65*,35,37,-1,3
COc1ccc(S(=O)(=O)c2ccc(OC)cc2)cc1,9,-3,-18,-10,0,0
O=C(O)CCNC(=O)COc1ccc2c3c(c(=O)oc2c1)CCCC3,x,6,-28,x,0,x
Cc1c(Cl)cccc1NC(=O)CCNC(=O)N1CC(=O)Nc2ccccc21,x,-5,-23,x,-4,x
COc1ccc(OCC(=O)OCC(=O)NCc2ccc(F)cc2)cc1,2,22,-27,64*,0,-5
Cc1cc(N2CCOCC2)nc(-c2ccc([N+](=O)[O-])cc2)n1,6,-44,-41,11,2,2
c1ccc(Cc2cc[n+](Cc3ccccn3)cc2)cc1,65*,3,-22,x,2,57*
Cc1ccc2cc(CN(Cc3ccco3)S(=O)(=O)c3c(C)ccc4nsnc34)c(=O)[nH]c2c1,5,48,27,1,4,3
O=C(Nc1ccc(Cl)cn1)c1ccc([N+](=O)[O-])o1,-1,-17,-23,47*,7,1
COC(=O)c1ccc(S(=O)(=O)N2CCC(C(N)=O)CC2)n1C,-4,5,-22,x,0,-3
CCOC(=O)C1CCN(S(=O)(=O)c2cccc3nonc23)CC1,5,15,-9,-7,-2,1
CC1CCCCN1S(=O)(=O)c1ccc(C(=O)N(CCCN(C)C)c2nc3ccc(Br)cc3s2)cc1 (stereo not drawn),x,67*,-29,x,8,x
CC(C)C1C(C#N)=C(N)Oc2n[nH]c(-c3cccs3)c21 (stereo not drawn),10,-3,-3,-7,4,5
O=C(CS(=O)(=O)Cc1ccccc1)N1CCN(c2ccccc2F)CC1,x,-20,-14,x,4,x
Cc1ccc(NC(=S)N(CCCN2CCN(C)CC2)Cc2cccs2)cc1C,29*,9,8,6,10,36*
COc1ccc(OC)c(NC(=O)c2cnc3ccccn3c2=O)c1,9,x,-24,-2,7,2
Cc1nc(C)n(CC(C)C(=O)N2CCN(S(=O)(=O)c3ccccc3)CC2)n1 (stereo not drawn),x,12,-10,x,3,x
O=C(Cc1cccs1)N/N=C/C(Cl)=C/c1ccccc1,14,-192,-57,-65,-1,1
COc1cccc(NC(=O)COc2coc(CN3CCc4ccccc4C3)cc2=O)c1,x,-10,x,x,x,x
Cc1ccc(-n2c(C)cc(C)c(C#N)c2=O)cc1Cl,7,7,8,62*,2,2

# Source: PubChem BioAssay (several laboratories)
